Compound activity as filed in PubChem.
An excerpt weighted towards active compounds, which were near 6.2% of everything screened.
GRIN3A LBD mod – NR3A (human) ligand-binding domain modulation. NR3A LBD differential scanning fluorimetry, Tm shift; 0% = protein alone, 100% = glycine-bound protein. Tm shift relative to glycine control, % at 25 µM. hit rate 2.5% among 340,000;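 active = melting temperature shift of at least 10% of the positive control shift, at one fixed dose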
AI-2 QS modul – modulates the Vibrio harveyi AI-2 quorum sensing system; Vibrio harveyi JMH597 AI-2 luminescence/OD600 ratio, 9 h; hits give low values; strain lacks LuxN and CqsS sensors; 0 = neutral-control median; activity change, % at 7.5 µM; hit rate 0.4% among 300,000; in the data active = activity change below about -75%, passing the limit was not always enough;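 also: luminescence divided by OD600 gain over 9 h not by final OD600 alone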
NTR1 agonist – agonists of human neurotensin receptor NTR1 | activation, % at 20 µM | NTR1-U2OS beta-arrestin-GFP spot imaging, agonist mode | hit rate 0.17% among 330,000 | AID 493036 | P30989;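 active = activation at or above 40% of the spot to cytoplasm intensity ratio, with at least 20 cells analyzed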;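 also: 0% = DMSO without peptide and 100% = 100 nM NTR1 peptide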
Target sequence (P30989 whole entry, looked up): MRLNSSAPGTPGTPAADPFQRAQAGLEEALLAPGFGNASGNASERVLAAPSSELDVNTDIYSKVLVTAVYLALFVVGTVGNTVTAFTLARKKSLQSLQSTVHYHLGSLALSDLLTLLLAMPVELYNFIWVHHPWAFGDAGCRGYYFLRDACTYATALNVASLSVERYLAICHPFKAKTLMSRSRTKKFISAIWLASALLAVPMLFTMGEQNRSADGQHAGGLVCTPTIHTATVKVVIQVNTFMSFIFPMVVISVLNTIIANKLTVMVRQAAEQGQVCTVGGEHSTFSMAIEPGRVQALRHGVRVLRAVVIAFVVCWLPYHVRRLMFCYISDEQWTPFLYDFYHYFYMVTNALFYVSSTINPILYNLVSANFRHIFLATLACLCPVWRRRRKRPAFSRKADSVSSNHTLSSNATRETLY
AHR activator – activators of human aryl hydrocarbon receptor; P35869; AHR-responsive luciferase reporter cells, luminescence; hit rate 2.5% among 320,000; AID 2796; activation, % at 5 µM; in the data active = activation above about 47%;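 also: 0% = vehicle wells and 100% = reference agonist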
H9c2 protect – protects H9c2 cardiomyocytes from peroxide injury. hit rate 0.63% among 360,000. protection from H2O2 cell death, % at 20 µM. H2O2 injury protection, ATPLite, 2 h;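 active = compounds giving at least 50% protection of heart cells from peroxide-induced death in the single-dose screen, raw or plate-pattern-corrected value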;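 also: 0% = DMSO wells with peroxide and 100% = DMSO wells without peroxide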
Mot1-301 SUMO – inhibitors of SUMOylation pathway: yeast Mot1-301 growth rescue; S. cerevisiae Mot1-301 growth rescue, ATP luminescence, 38.5C; percent above DMSO median, 100 means doubled; AID 2716; hit rate 1% among 320,000; growth rescue, % at 18.8 µM;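 active = every valid replicate shows activation above 250% relative to neutral control wells; inactive = the rest, any valid replicate at or below 250%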;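 also: OY570 slx delta 5 strain wells were the positive control but not used for scaling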
Active calls of the source: *.

Screening O=C(CCNS(=O)(=O)c1ccc2nsnc2c1)N1CCN(c2ccncc2)CC1 returned GRIN3A LBD mod 4, NTR1 agonist 8, AHR activator 3, H9c2 protect 3 and Mot1-301 SUMO -10.
For COCC(=O)OC1CCn2c1nc1c2C(=O)C(C)=C(NC(C)=O)C1=O (stereo unspecified) the results were GRIN3A LBD mod 1 and H9c2 protect -17.
Screening CCc1c(C(=O)N/N=C/c2cccs2)nnn1-c1nonc1N returned GRIN3A LBD mod 22*, AI-2 QS modul 3, NTR1 agonist -2, AHR activator 17, H9c2 protect -2 and Mot1-301 SUMO 148.
Screening COC(=O)c1ccc(OCC(=O)Nc2ccccc2C(=O)NC2CC2)cc1 returned GRIN3A LBD mod 9, NTR1 agonist 5, AHR activator 6, H9c2 protect 57* and Mot1-301 SUMO -16.
Screening CC(=O)OCCN1C(=O)c2cccnc2C1=O returned GRIN3A LBD mod 13*, AI-2 QS modul 15, NTR1 agonist 0, AHR activator 0, H9c2 protect -1 and Mot1-301 SUMO 3.
`OCC(CO)(CO)N=Cc1cc(Br)ccc1O` gave GRIN3A LBD mod 0, AI-2 QS modul 33, NTR1 agonist 1, AHR activator 8, H9c2 protect 58* and Mot1-301 SUMO -11.
Screening C[C@H](CO)N1C[C@H](C)[C@@H](CN(C)S(=O)(=O)c2ccccc2)Oc2ccc(NC(=O)CCN3CCOCC3)cc2C1=O returned GRIN3A LBD mod -1, NTR1 agonist -1, AHR activator 0, H9c2 protect 10 and Mot1-301 SUMO 11.
CC1CCN(c2cc(N3CCOCC3)c(F)cc2[N+](=O)[O-])CC1 was read as GRIN3A LBD mod 15*, AI-2 QS modul 9, NTR1 agonist -2, AHR activator 1, H9c2 protect 9 and Mot1-301 SUMO 11.
O=c1[nH]c2cc(F)ccc2c2ccc(F)cc12 was read as GRIN3A LBD mod 0 and H9c2 protect 62*.
CCCn1nc(NC(=O)CC)c2cc3cccc(C)c3nc21 was read as GRIN3A LBD mod 12*, AI-2 QS modul 26, NTR1 agonist 4, AHR activator 12, H9c2 protect -1 and Mot1-301 SUMO -2.
`Cc1nc2ccc(S(=O)(=O)CCC(=O)NCCc3ccccc3)cc2s1` gave H9c2 protect -8.
Screening NC(=S)N/N=C/c1ccc(-c2cc(Cl)cc(Cl)c2)o1 returned GRIN3A LBD mod 0, AI-2 QS modul 25, NTR1 agonist 9, AHR activator 17, H9c2 protect -4 and Mot1-301 SUMO 4.
For CC(C)(C)OC(=O)N1CCCC(C(=O)Nc2ccc(C(=O)NCCc3ccccc3)cc2)C1 (stereo unspecified) the results were GRIN3A LBD mod 1 and H9c2 protect 11.
Screening CCN(CC)CCn1c(=O)n(-c2ccc(Cl)cc2)c(=O)c2c3c(sc21)CN(C)CC3 returned GRIN3A LBD mod 3, AI-2 QS modul 18, NTR1 agonist 0, AHR activator 90*, H9c2 protect 6 and Mot1-301 SUMO 3.
`Cc1ccc(C(=O)NCc2ccc3c(c2)CCO3)cc1C` gave GRIN3A LBD mod -2, AI-2 QS modul -53, NTR1 agonist -1, AHR activator 0, H9c2 protect 2 and Mot1-301 SUMO 3.
Screening Cc1cc(Cl)c(OCCCCN2CCOCC2)c(Br)c1 returned GRIN3A LBD mod 0, AI-2 QS modul 20, NTR1 agonist 0, AHR activator 4, H9c2 protect -3 and Mot1-301 SUMO 147.
`COc1ccc(OC)c2sc(NNC(=O)C3COc4ccccc4O3)nc12` (stereo unspecified) gave GRIN3A LBD mod -1, AI-2 QS modul 3, NTR1 agonist 0, AHR activator 57*, H9c2 protect 9 and Mot1-301 SUMO 3.
`Cc1cc(NS(=O)(=O)c2ccc(NC(=O)COc3cc(C)c(Cl)c(C)c3)cc2)no1` gave GRIN3A LBD mod -4, NTR1 agonist 6, AHR activator -3, H9c2 protect -5 and Mot1-301 SUMO 9.
For COc1ccc(C(=O)N2CCCC(Nc3ccc(F)cc3)C2)cc1F (stereo unspecified) the results were GRIN3A LBD mod 2, AI-2 QS modul 41, NTR1 agonist -1, AHR activator -1, H9c2 protect 2 and Mot1-301 SUMO -6.
CC1=NN(C(N)=S)C(=O)C1N=Nc1cccc2ccccc12 (stereo unspecified) was read as AI-2 QS modul 26, AHR activator 93* and Mot1-301 SUMO -23.
For Cc1ccccc1Nc1nc(NCc2ccco2)c2ccccc2n1 the results were GRIN3A LBD mod -4, AI-2 QS modul -11, NTR1 agonist 12, AHR activator 17, H9c2 protect -16 and Mot1-301 SUMO -16.
Screening CC(=O)NNC(=S)NC(=O)c1ccc(C)cc1 returned GRIN3A LBD mod 0, AI-2 QS modul -28, NTR1 agonist -1, AHR activator 7, H9c2 protect -2 and Mot1-301 SUMO 9.
CCN(Cc1ccccc1)C(=O)c1cc(-c2ccc(OC)c(OC)c2)nc2ccccc12 was read as GRIN3A LBD mod -1, AI-2 QS modul 23, NTR1 agonist 5, AHR activator 69*, H9c2 protect 19 and Mot1-301 SUMO 2.
Screening Cc1ccc(NC(=O)c2sc(N)nc2C)cc1 returned GRIN3A LBD mod 2, AI-2 QS modul 1, NTR1 agonist 0, AHR activator 61*, H9c2 protect 0 and Mot1-301 SUMO 12.
COc1cccc(/C=N/Nc2nc3ccccc3n3cnnc23)c1 was read as GRIN3A LBD mod -2, AI-2 QS modul 15, NTR1 agonist 3, AHR activator 58*, H9c2 protect 57* and Mot1-301 SUMO -8.
For CCOC(=O)C1(C)CCCCCN1C(=O)c1ccc(SC(F)(F)F)cc1 (stereo unspecified) the results were H9c2 protect 7.
For O=C(CSc1nc(C2CC2)nc2ccccc12)N1CCc2ccccc21 the results were GRIN3A LBD mod 1 and H9c2 protect 0.
COc1ccc(/C=N/NC(=O)c2cccs2)c2ccccc12 was read as GRIN3A LBD mod 2, AI-2 QS modul 22, NTR1 agonist 15, AHR activator 53*, H9c2 protect 31 and Mot1-301 SUMO -6.
